Mtb bLac sens = beta-lactam sensitization of Mtb H37Rv; M. tuberculosis H37Rv growth with meropenem, percent inhibition; AID 434955; inhibition, % at 25 µM; hit rate 0.27% among 330,000;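 note: growth measured after seven days incubation then overnight dye step; 0% = bacteria only wells and 100% = bacteria with antibiotic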
CCHF vOTU inh = blocks the CCHF virus ovarian tumor domain protease | inhibition, % at 11.5 µM | hit rate 0.55% among 370,000 | CCHFV vOTU protease, Pep-AMC fluorescence | AID 651958; in the data active = inhibition above about 30%; note: 0% = vehicle wells with enzyme and 100% = no enzyme wells
RecA intein inh = blocks M. tuberculosis RecA intein splicing; cell-free RecA intein splicing, fluorescence; inhibition, % (no concentration beside the values); hit rate 0.75% among 290,000; in the data active = inhibition above about 30%; inconclusive = no clear call, values can overlap the other calls;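 note: 0% = vehicle wells and 100% = reference inhibitor control wells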
Target sequence (P9WHJ3 whole entry, looked up): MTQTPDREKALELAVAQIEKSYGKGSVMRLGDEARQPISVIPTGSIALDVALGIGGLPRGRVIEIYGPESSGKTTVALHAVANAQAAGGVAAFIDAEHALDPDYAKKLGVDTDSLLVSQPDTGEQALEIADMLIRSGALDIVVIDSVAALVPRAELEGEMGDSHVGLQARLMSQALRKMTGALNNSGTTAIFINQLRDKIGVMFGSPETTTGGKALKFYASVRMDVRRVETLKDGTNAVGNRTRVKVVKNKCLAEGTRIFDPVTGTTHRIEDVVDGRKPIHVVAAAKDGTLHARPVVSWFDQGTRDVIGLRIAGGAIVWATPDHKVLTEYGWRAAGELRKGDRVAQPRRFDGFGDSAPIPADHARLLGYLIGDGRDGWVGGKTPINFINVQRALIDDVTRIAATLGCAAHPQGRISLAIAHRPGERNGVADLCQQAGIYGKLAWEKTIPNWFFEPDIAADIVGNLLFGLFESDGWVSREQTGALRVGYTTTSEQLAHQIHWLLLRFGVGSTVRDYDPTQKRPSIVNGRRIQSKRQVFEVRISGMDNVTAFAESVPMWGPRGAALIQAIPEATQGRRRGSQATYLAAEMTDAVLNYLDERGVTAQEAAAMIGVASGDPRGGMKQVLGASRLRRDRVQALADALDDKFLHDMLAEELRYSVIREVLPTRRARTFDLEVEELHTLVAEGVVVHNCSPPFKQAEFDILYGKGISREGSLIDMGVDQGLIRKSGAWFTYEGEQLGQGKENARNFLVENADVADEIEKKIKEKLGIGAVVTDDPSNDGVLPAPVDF
PfHsp40 yeast = rescue of PfHsp40-mediated yeast toxicity | S. cerevisiae expressing PfHsp40, growth rescue, ATP luminescence | growth rescue, % at 12.5 µM | hit rate 0.68% among 340,000; in the data active = growth rescue above about 28%, passing the limit was not always enough; inconclusive = no clear call, values can overlap the other calls;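 note: yeast W303a lacking pdr1 and pdr3 grown in galactose medium; growth measured after three days at 30 °C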
Mtb hypoxia rep = Mtb hypoxia fluorescent reporter inhibition; fluorescence inhibition, % (test concentration not listed); M. tuberculosis hypoxia-regulated fluorescent reporter, fluorescence; hit rate 0.1% among 300,000; in the data active = fluorescence inhibition mostly above about 23%, no sharp cut-off; inactive = mostly below about 17%
GFP chromo cs = counter-screen GFP chromophore formation inhibition; shares compounds with RecA intein inh; cell-free GFP chromophore formation, fluorescence; EC50, µM; hit rate 83% among 2,100
The depositor's hits bear a star. The list is not random: actives were taken first. Their share in the collection is about 1.7%. Unless noted, the rule behind the calls is not given here.

Results for C#CC(=O)N(c1cc(OC)ccc1OC)C(C(=O)NC1CCCC1)c1cccs1 (stereo unspecified) ?
Mtb bLac sens: 13; RecA intein inh: 31*; PfHsp40 yeast: -1; GFP chromo cs: 2.9*

What do the screens show for `CC1(C)Nc2ccc(O)cc2-c2c1ssc2=S`?
Mtb bLac sens: 42; CCHF vOTU inh: 10; RecA intein inh: 93*; PfHsp40 yeast: -1; GFP chromo cs: 2.4*

What do the screens show for `Cn1c(=O)c([N+](=O)[O-])c(N2CCSCC2)c2ccccc21`?
Mtb bLac sens: -7; CCHF vOTU inh: 2; PfHsp40 yeast: 1; Mtb hypoxia rep: 11

What do the screens show for `CC1OC(OC2C(COC3OC(CO)C(O)C(O)C3O)OC(OC3CC[C@]4(C)C(CC[C@@]5(C)C4C=C[C@]46OC[C@@]7(CCC(C)(C)CC74)C(O)C[C@@]56C)C3(C)C)C(O)C2O)C(O)C(O)C1O` (stereo partly specified)?
Mtb hypoxia rep: -3

What do the screens show for `CC#CC[N+](C)(C)CCCCCCCC`?
Mtb bLac sens: -17; CCHF vOTU inh: 0; RecA intein inh: 1; PfHsp40 yeast: -1; Mtb hypoxia rep: 7

What do the screens show for `COc1ccc2nc(N=Nc3ccc(N(C)C)cc3)sc2c1`?
CCHF vOTU inh: -14; PfHsp40 yeast: -2; Mtb hypoxia rep: 12

Results for COc1ccc(OCC(=O)NN=C2C=C(C)CC2)cc1 ?
Mtb hypoxia rep: 4

How did COc1cc(NC(=O)C2CC(c3c(F)cccc3Cl)=NO2)c(OC)cc1Cl (stereo unspecified) do in these assays?
Mtb bLac sens: -1; CCHF vOTU inh: 1; RecA intein inh: 15; PfHsp40 yeast: 1; Mtb hypoxia rep: -4

How did Cc1ccccc1-c1nc(CN(C)C(C)c2ccon2)c(C)o1 (stereo unspecified) do in these assays?
Mtb bLac sens: 0; CCHF vOTU inh: 14; RecA intein inh: 39*; Mtb hypoxia rep: 7; GFP chromo cs: 13*

Results for CCN(c1ccccc1)c1cc2ccccc2c(=O)[nH]1 ?
Mtb bLac sens: 3; CCHF vOTU inh: -13; RecA intein inh: 65*; PfHsp40 yeast: 1; GFP chromo cs: 31*

How did CCC(=O)Nc1c(C)nn(C(=O)CC)c1C do in these assays?
Mtb bLac sens: -1; CCHF vOTU inh: 0; RecA intein inh: 57*; PfHsp40 yeast: -2; GFP chromo cs: >38

What do the screens show for `Cc1ccc(S(=O)(=O)N2CCN(CC(=O)NN=Cc3ccc(O)c(O)c3)CC2)cc1`?
Mtb hypoxia rep: 12

Results for O=C(NC1C(=O)NNC1c1ccccc1)c1ccccc1 (stereo unspecified) ?
Mtb bLac sens: 0; CCHF vOTU inh: 22; RecA intein inh: 69*; PfHsp40 yeast: 0; GFP chromo cs: 25*

How did O=[N+]([O-])c1cc(-c2ccc(C(=S)N3CCOCC3)o2)ccc1Cl do in these assays?
Mtb bLac sens: 2; CCHF vOTU inh: 9; RecA intein inh: 31*; PfHsp40 yeast: 0; Mtb hypoxia rep: 2; GFP chromo cs: 18*

How did CCOC(=O)O[C@]1(C(=O)OCCl)CCC2C3CCC4=CC(=O)C=C[C@]4(C)C3C(O)C[C@@]21C (stereo partly specified) do in these assays?
Mtb hypoxia rep: 9

Results for COC(=O)C1=C(c2ccc(F)cc2OCc2ccccc2)CC2CCC1N2C(=O)NCc1cccc(OC)c1 (stereo unspecified) ?
Mtb hypoxia rep: 5

What do the screens show for `Oc1ccc(N=Cc2ccc(-c3cccs3)s2)cc1`?
Mtb bLac sens: 8; CCHF vOTU inh: -311; RecA intein inh: 45*; PfHsp40 yeast: 0; Mtb hypoxia rep: 8; GFP chromo cs: >38

How did O=C(O)c1ccccc1N=NC(=NNc1cc(S(=O)(=O)O)ccc1O)c1ccccc1 do in these assays?
Mtb hypoxia rep: 9

Results for COc1cc2cnc(-c3ccccc3)c(C(=O)c3ccc(OCc4ccccc4)cc3)c2cc1OC ?
CCHF vOTU inh: 9; PfHsp40 yeast: -2; Mtb hypoxia rep: -9

How did COc1nc(N/N=C/c2ccc(-c3ccccc3[N+](=O)[O-])o2)nc(N2CCOCC2)n1 do in these assays?
Mtb bLac sens: 8; CCHF vOTU inh: 0; RecA intein inh: 61*; PfHsp40 yeast: 0; GFP chromo cs: 35*

How did Cc1[nH][nH]c(=O)c1C(c1ccc(F)cc1)c1c(C)[nH][nH]c1=O do in these assays?
Mtb bLac sens: 10; CCHF vOTU inh: -7; RecA intein inh: 98*; PfHsp40 yeast: 0; Mtb hypoxia rep: 6; GFP chromo cs: 0.62*

Results for Oc1ccc(O)c2c1C1c3ccccc3C2c2ccccc21 ?
Mtb bLac sens: -1; RecA intein inh: 44*; GFP chromo cs: 10*

What do the screens show for `CCC1(CC)NC(=O)N(CC(=O)OC(C)C(=O)Nc2ccc(Cl)cn2)C1=O` (stereo unspecified)?
Mtb bLac sens: -2; CCHF vOTU inh: 11; RecA intein inh: -1; PfHsp40 yeast: 0; Mtb hypoxia rep: -8

What do the screens show for `O=c1cc(-c2ccc(C3CCCCC3)cc2)[nH][nH]1`?
Mtb bLac sens: 3; CCHF vOTU inh: 3; RecA intein inh: 76*; PfHsp40 yeast: -1; Mtb hypoxia rep: 9; GFP chromo cs: 1.9*

How did COc1cc(/C=N\NC(=O)c2ccccc2F)ccc1Oc1ccc([N+](=O)[O-])cn1 do in these assays?
Mtb bLac sens: 9; CCHF vOTU inh: 3; RecA intein inh: 34*; PfHsp40 yeast: 0; GFP chromo cs: >38

What do the screens show for `O=c1cc(-c2ccc(Br)cc2)[nH][nH]1`?
Mtb bLac sens: 4; CCHF vOTU inh: -1; RecA intein inh: 97*; Mtb hypoxia rep: -9; GFP chromo cs: 3.7*

Results for COc1ccc(/C(=N/OC(C)=O)c2nccc3cc(OC)c(OC)cc23)cc1OC ?
Mtb bLac sens: -5; CCHF vOTU inh: -3; RecA intein inh: 31*; PfHsp40 yeast: -1; GFP chromo cs: >38

How did O=[N+]([O-])c1ccccc1NN=Cc1ccccc1F do in these assays?
Mtb hypoxia rep: 11

How did Cc1noc(C)c1S(=O)(=O)N(C)CC1Oc2ccc(NC(=O)C3CCCCC3)cc2C(=O)N(C(C)CO)CC1C (stereo unspecified) do in these assays?
Mtb hypoxia rep: 5

Results for CC1Cc2nc(SCC(=O)N3CCCC3)n(C)c(=O)c2S1 (stereo unspecified) ?
Mtb bLac sens: -5; CCHF vOTU inh: 7; RecA intein inh: 1; PfHsp40 yeast: 0; Mtb hypoxia rep: 1

Results for CN(Cc1c(C(=O)NN=Cc2ccccc2)nnn1-c1nonc1N)C1CCCCC1 ?
Mtb hypoxia rep: -10

What do the screens show for `Cc1cc(-c2n[nH]c(=S)n2N=Cc2ccc(C)s2)n[nH]1`?
Mtb hypoxia rep: 5

Results for COc1ccc(NC(=O)/C(Cl)=C(/Cl)S(=O)(=O)Cc2ccc(C)cc2)cn1 ?
RecA intein inh: 89*; PfHsp40 yeast: 343*; GFP chromo cs: 6.7*

What do the screens show for `O=C(Sc1nnc(-c2ccccc2)o1)N1c2ccccc2Sc2ccccc21`?
Mtb bLac sens: 91; CCHF vOTU inh: -5; RecA intein inh: 57*; PfHsp40 yeast: 5; Mtb hypoxia rep: 13; GFP chromo cs: 0.92*
